# Bioassay records as filed in PubChem.
# In the library only some 12% were active in any assay of this set; here they are far more common.
# JMJD2A Tudor inh – inhibitors of human JMJD2A Tudor domain. AlphaScreen JMJD2A-Tudor / H3K4me3 peptide binding. Potency, µM (top dose mostly 114 µM), for inactives: at the top dose activity change, negative = inhibition, hits mostly inhibitors. 390,000 tested, 4.4% active. AID 504339; further: on the % scale 0 is the no-effect control and ±100 the full control effect; nearly all actives have a fitted effect of over 50% in size
# G9a inh – inhibitors of human histone lysine methyltransferase G9a; G9a H3K9 monomethylation, AlphaScreen, 2 h; AID 504332; Potency, µM (doses to about 102 µM), for inactives: at the highest dose activity, negative = inhibition, actives largely listed as inhibitors; 350,000 tested, 8.8% active; Q96KQ7; further: on the % scale 0 is the no-effect control and ±100 the full control effect; nearly all actives have a fitted effect of over 75% in size
# Target sequence (Q96KQ7 913-1193 limits assumed): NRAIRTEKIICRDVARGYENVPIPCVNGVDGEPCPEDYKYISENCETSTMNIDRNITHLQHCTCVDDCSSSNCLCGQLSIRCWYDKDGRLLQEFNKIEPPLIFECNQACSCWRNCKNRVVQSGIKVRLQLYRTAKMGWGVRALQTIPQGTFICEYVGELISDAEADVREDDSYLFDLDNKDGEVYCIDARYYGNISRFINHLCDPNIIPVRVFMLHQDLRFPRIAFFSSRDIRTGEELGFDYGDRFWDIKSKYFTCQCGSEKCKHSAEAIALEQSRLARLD
#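 G9a (20 nM) preincubated 15 min RT with compounds, then 500 nM biotinylated H3K9 peptide and 20 uM SAM added; 2 h RT reaction. Monomethyl-H3K9 product detected by AlphaScreen with anti-H3K9me1 antibody, streptavidin donor and anti-rabbit IgG acceptor beads.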
# HP1b binding inh – inhibitors of HP1-beta chromodomain binding to methylated histone tails; P83916; AlphaScreen HP1-beta / biotin-H3K9me3 peptide binding; Potency, µM (doses to about 114 µM), for inactives: at the top dose activity change, negative = inhibition, actives largely listed as inhibitors; 390,000 tested, 0.56% active; AID 540317; further: nearly all actives have a fitted effect of over 70% in size
# Target sequence (P83916 whole entry, looked up): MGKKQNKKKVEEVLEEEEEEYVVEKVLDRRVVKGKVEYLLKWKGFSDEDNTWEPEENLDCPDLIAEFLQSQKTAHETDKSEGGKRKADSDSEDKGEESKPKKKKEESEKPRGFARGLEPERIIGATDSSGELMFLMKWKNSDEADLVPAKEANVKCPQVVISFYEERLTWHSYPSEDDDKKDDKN
#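 HP1-beta protein (50 nM final) preincubated 30 min at room temperature with biotinylated H3(1-18)K9me3 peptide (50 nM) in PBS pH 7.4, 0.01% Tween-20, then compound added for 30 min. AlphaScreen streptavidin donor/nickel chelate acceptor beads (10 ug/mL final), 30 min dark, luminescence read.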
# Sfp inh – blocks B. subtilis Sfp PPTase activity; 310,000 tested, 3.5% active; Biochemical Sfp PPTase activity, qHTS; Potency, µM, without a hit: largest response in the series, negative = inhibition, most hits filed as inhibitors; Q9F4F7;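 further: the enzyme is Sfp with the accession as filed and its product quenches rhodamine fluorescence; 0% = enzyme reaction without inhibitor and -100% = no enzyme wells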
#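 Reaction rates are the 30-min fluorescence difference (ex 525, em 598 nm) in wells containing 15 nM Sfp, 5 uM rhodamine-CoA and 12.5 uM BHQ-2-YbbR at pH 7.6 with 10 mM MgCl2.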
# BAZ2B block – blocks human BAZ2B | Q9UIF8 | 360,000 tested, 4.4% active | AlphaScreen BAZ2B-H3K14Ac peptide displacement | Potency, µM (series often up to 114 µM), for inactives: at the highest dose activity change, negative = inhibition, most hits filed as inhibitors; further: on the % scale 0 is the no-effect control and ±100 the full control effect; nearly all actives have a fitted effect of over 60% in size
#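 AlphaScreen displacement of biotin-H3(5-23)K14Ac peptide (50 nM final) from BAZ2B (50 nM final) in PBS pH 7.4, 0.01% Tween-20; complex preformed 30 min RT, then compounds (top 110 uM) 30 min RT, beads 20 min dark.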
# * = called active by the depositor; ? = inconclusive; / = no result given; [ ] = another dose, or the depositor's remark. The call rests on the fitted dose curve; in most records, active means well fitted curve in the direction sought with a large enough effect; inconclusive means small, poorly fitted or top-dose-only effect, or another doubt; inactive means no such curve, though single readings can be large; an effect the other way counts as inactive or inconclusive. Potency means the concentration at half of the fitted maximal effect.
SMILES,JMJD2A Tudor inh,G9a inh,HP1b binding inh,Sfp inh,BAZ2B block
CCC(C)(C)n1nnnc1C(c1ccc2ncccc2c1)N1CCN(c2ccc(O)cc2)CC1 (centres undefined),14µM*,10µM*,13%[57 µM],20µM*,-33%
Cc1cc(Cl)ccc1OCC(=O)N(Cc1ccc(N(C)C)cc1)CC1CCCO1 (centres undefined),28µM*,18µM*,?,/,11µM*
Cc1ccc(S(=O)(=O)N(C)c2ccc(OCC(=O)NCC3(N(C)C)CCCCC3)cc2)cc1,-20%,?,19%,/,-23%
CCN(CC)c1ccc(NC(=O)C(C)C)cc1,?,11µM*,5%,-1%,-3%
COc1ccc(NC(=O)CN2C(=O)S/C(=C/c3cccn3-c3ccc(C(=O)O)cc3)C2=O)cc1,/,22µM*,/,-5%,18µM*
CC(C)c1ccccc1NC(=O)CCc1nc2ccccc2s1,-20%,20µM*,17%,?,-13%
O=C(N/N=C/C=C/c1ccco1)c1ccncc1,79µM*,/,?,56µM*,8%
Cn1c(=O)c2c(-c3ccccc3Br)n(C(C)(C)C)cc2n(C)c1=O,-32%,-32%[59 µM],-8%,/,79µM*
CC(=O)C1=C(C)NC(SCC(=O)c2ccc(F)cc2)=C(C#N)C1CC(C)C (centres undefined),13µM*,3.5µM*,26%,14µM*,-29%
COc1c2c(c(C(=O)/C=C/C(C)=C/c3ccccc3)c3c1OCO3)CCN(C)C2,/,/,/,-9%,/
CCOc1ccccc1-n1c(C)cc(C=O)c1C,-31%,25%[12.7 µM],-2%,13%,-32%
CC(=O)c1cc2c(cc1NC(=O)Cc1ccsc1)OCO2,20%,-40%[59 µM],83%,/,8%
C=CCn1c(=O)[nH]c(=O)c2c(N)c(C(=O)c3ccc(OC)cc3)sc21,-21%,/,27%,/,/
Cc1cc(C(=O)OCC(=O)N2CC(=O)Nc3ccccc32)c(C)n1-c1ccc(F)cc1,?,-8%[59 µM],-22%,3%,?
CCc1ccc(Nc2cc(C(=O)NCCCN3CCOCC3)c3ccccc3n2)cc1,-9%,-7%,49%,35µM*,7%
Cc1cc(OCCn2cncn2)ccc1[N+](=O)[O-],-4%,/,34%,-2%,7%
COc1cc2c(c(OC)c1OC)C(c1ccc(O)cc1)CC(=O)O2 (centres undefined),-11%,?,27%,-1%,/
O=C(O)C(SC(C(=O)O)c1ccccc1)c1ccccc1 (centres undefined),56µM*,/,11%,/,/
COc1cc(C2C(=O)N(C3CCCC3)CC(=O)N2Cc2ccco2)ccc1OC(C)C (centres undefined),-16%,79µM*,-6%,-5%,-32%
C#CCOc1ccc(/C=C2/C(=O)ON=C2C)cc1Cl,13µM*,35µM*,-5%,?,-4%
Cc1c(Cl)cccc1NC(=O)CSc1sc2c(O)cc(=O)[nH]c2c1C#N,-5%,?,8%,?,-13%
CC1=N/C(=C/c2ccco2)C(=O)O1,?,28µM*,-1%,?,/
Cc1ccc(C)c(/C=N/Nc2nc3ccccc3c(=O)n2O)c1,-11%,28µM*,-13%,25µM*,1%
Cc1ccc(C(=O)NCC(=O)OCC(=O)Nc2cc(S(=O)(=O)N3CCOCC3)ccc2C)cc1,-12%,?,46%,/,10%
Cc1ccc(S(=O)(=O)N2CCCCC2)cc1NC(=O)CCc1nc2ccccc2c(=O)[nH]1,-20%,3.2µM*,17%,/,-31%
SMILES,JMJD2A Tudor inh,G9a inh,HP1b binding inh,Sfp inh,BAZ2B block
C/C=C/Cn1c(Br)nc2c1c(=O)[nH]c(=O)n2C,-11%,-9%[59 µM],47%,7%,-2%
CCc1ccc(NC(=O)CCc2c(C)nn(-c3ccc(N4CCCC4)nn3)c2C)cc1,-27%,14%[59 µM],31%,/,-39%
O=[N+]([O-])c1cc([N+](=O)[O-])c2cccnc2c1Oc1ccccc1O,22µM*,3.2µM*,71µM*,45µM*,28µM*
COc1ccc(/C=C2\CCCC(C(=O)C(F)(F)F)=C2O)cc1OC,/,8.9µM*,/,-13%,?
Cc1csc(Nc2ccccc2)[n+]1C,-31%,?,-1%,15%,/
CC(C)(C)c1ccc(COC(=O)Nc2ccc(F)cc2)cc1,11%,-11%[59 µM],26%,14%,27%
CCOc1ccccc1C(=O)N(Cc1ccc(N(C)C)cc1)Cc1ccco1,25µM*,20µM*,?,/,35µM*
O=C(NNC(=O)c1ccccc1[N+](=O)[O-])c1ccccc1[N+](=O)[O-],-19%,10µM*,-2%,-61%,0%
CCOc1ccc(NC(=O)CCNS(=O)(=O)c2ccc3c(c2)CC(C)N3C(C)=O)cc1 (centres undefined),25µM*,9%[59 µM],15%,14%,-14%
O=c1cc(O)n(-c2ccccc2F)c(=S)[nH]1,-31%,50µM*,-3%,50µM*,-10%
COc1ccc(N2C(=O)/C(=C/c3cccs3)NC2=S)cc1,79µM*,1.8µM*,?,10µM*,?
O=C1CCN(C(=O)CSc2ccc(Cl)cc2)N1,?,14µM*,18%,?,50µM*
O=C(CSc1nnc(Cc2cccs2)n1Cc1ccco1)Nc1ccc(Br)cc1,-26%,?,-15%,14µM*,-38%
CCOc1ccc(C2NC(=O)c3sc(=S)n(-c4ccccc4)c3N2)cc1 (centres undefined),-28%,32µM*,20%,?,?
Cc1ccc(NC(=S)NNC(=S)NCc2ccccc2)cc1,?,?,-9%,56µM*,-23%
Cc1nnc(NC(=O)COc2ccccc2)s1,-26%,?,9%,6%,-6%
O=C(O)c1cccc(-c2cccc(-c3nn4c(=O)cc(N5CCNCC5)nc4s3)c2)c1,-26%,/,/,/,/
O=S(=O)(Nc1cccc(C(F)(F)F)c1)c1cccnc1,-24%,-10%[12.7 µM],27%,20%,2%
Oc1c(C(c2ccccc2)N2CCCC2)sc2nc(-c3ccco3)nn12 (centres undefined),-13%,5%[59 µM],17%,/,?
O=C(OCC(=O)N1N=C(c2ccc(Cl)cc2)CC1c1ccco1)c1cncc(Br)c1 (centres undefined),?,/,-14%[57 µM],/,/
Cc1cc(CN(C)C(=O)c2ccc(OC3CCN(Cc4ccccn4)CC3)cc2)on1,-15%,50µM*,37%,3%,-26%
CCOc1ccc(NC(=O)c2ccc3c(c2)CCN3S(=O)(=O)c2ccc(Cl)cc2)cc1,-15%,2%[59 µM],33%,/,-9%
CCOc1ccc(C2C(C(=O)/C=C/c3ccco3)=C(O)C(=O)N2CCN2CCOCC2)cc1OC (centres undefined),?,45µM*,19%,56µM*,/
Cc1cc(C)nc(NC(=O)C2c3ccccc3Oc3ccccc32)n1,-1%,50µM*,52%,17%,-1%
O=[N+]([O-])c1ccc(CN2CCN(c3ccc(F)cc3)CC2)o1,11µM*,?,?,-44%,?
O=C1c2ccccc2C(=O)N1c1nc(-c2cccs2)cs1,-34%,-13%[59 µM],21%,25µM*,-11%
COc1ccc(NC2=C(c3ccc(C(F)(F)F)cc3)C(=O)c3ccccc32)cc1,-4%,8%[59 µM],21%,/,-6%
O=C(COc1coc(CN2CCCc3ccccc32)cc1=O)Nc1ccc([N+](=O)[O-])cc1,-18%,11µM*,8%,/,-9%
